# In PubChem BioAssay (EPA / NIEHS):
# Values joined by “and” are separate entries in the source; they are usually repeats but may differ in a detail not shown here. Equal values may be shown once. Active and inactive are the calls of the source. Rule for the calls: active = hit-call score of the fitted dose curve at least 0.9, where 1 is the maximum; inactive = score below 0.9.
# Read-out: Tissue Factor, F3 (gene 2152)
# Test: BSK_LPS_TissueFactor: BioMAP Diversity Plus: LPS Assay for Tissue Factor Biomarker Activity (AID 2283084)
# Settings: primary human HUVEC with PBMC; actives raise or lower the signal
# Outline: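 Human umbilical vein endothelial cells co-cultured with PBMC were dosed with compound. Cell-surface CD142 was measured by ELISA 24 h later. Activity was fitted bidirectionally against DMSO, with SRB total-protein staining in parallel cultures for cytotoxicity.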
SMILES,outcome,AC50
O=C(c1ccccc1)C1CCCCC1,inactive,–
S=C(S)NCCNC(=S)S.[Mn+2].[S-]C([S-])=NCCN=C([S-])[S-].[Zn+2],inactive,–
OB(O)O,inactive,–
CCN(Cc1c(F)cccc1Cl)c1c([N+](=O)[O-])cc(C(F)(F)F)cc1[N+](=O)[O-],inactive,–
CCCCC(CC)COC(=O)c1ccccc1C(=O)O (stereo not given),inactive,–
c1ccc(Nc2ccccc2)cc1,inactive,–
CCOC(=O)C(C)Oc1ccc(Oc2cnc3cc(Cl)ccc3n2)cc1 (stereo not given),inactive,–
CC(C)CCCCCCc1ccc(O)cc1,–,12.3 µM (active)
N#CSCSc1nc2ccccc2s1,–,2.42 µM (active) and 5.42 µM (active)
CCCN(CCC)c1c([N+](=O)[O-])cc(C(F)(F)F)c(N)c1[N+](=O)[O-],inactive,–
O=C(O)c1ccccc1,inactive,–
O=C(O)C1(C(=O)Nc2ccc(Cl)cc2Cl)CC1,inactive,–
CC(=O)S[C@@H]1CC2=CC(=O)CC[C@]2(C)[C@H]2CC[C@@]3(C)[C@@H](CC[C@@]34CCC(=O)O4)[C@H]12,–,20 µM (active)
CCCN(CCC)C(=O)SCC,inactive,–
Cc1nn(C)c(Oc2ccccc2)c1C=NOCc1ccc(C(=O)OC(C)(C)C)cc1,inactive,–
CCCCOCCOCCOCc1cc2c(cc1CCC)OCO2,inactive,–
CC1(C)C(C=C(Cl)Cl)C1C(=O)OCc1cccc(Oc2ccccc2)c1 (stereo not given),inactive,–
CCOC(=O)C(C)Oc1ccc(Oc2nc3ccc(Cl)cc3o2)cc1 (stereo not given),inactive,–
CCC(O)=C1C(=O)CC(C(=O)O)CC1=O (stereo not given),inactive,–
CCSC(=O)N(CC(C)C)CC(C)C,inactive,–
